Results on 37 molecules are retold here after PubChem BioAssay (NCI).

Molecules are shown by their SMILES. The panel holds about 79,000 compounds, 15% with a hit somewhere; the sample as a whole holds those more often. A number with no mark means an inactive call. Activity calls are given as the source filed them. Cut-off read from the data, not from the text of the source: active = growth inhibition above about 70%; inactive = the rest.

The nature of test [1]: NCI Yeast Anticancer Drug Screen. Data for the rad50 strain (AID 155).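 Note: 0% = growth of vehicle-only cultures of the same strain.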 Particulars: S. cerevisiae rad50 strain growth inhibition; at 50.0 µM; stronger effect = higher value. Summed up: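 Cells are treated with compound, grown, and their growth is then scored against vehicle-only cultures of the same repair-deficient yeast strain.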
A short description of test [2]: NCI Yeast Anticancer Drug Screen. Data for the mec2-1 strain (AID 157). Conditions: S. cerevisiae mec2-1 strain, at 50.0 µM, stronger effect = higher value. Summed up: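 Cells of the genetically defined mec2-1 yeast strain are incubated with test compound. Inhibition of growth is calculated against vehicle-treated controls.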
The nature of test [3]: NCI Yeast Anticancer Drug Screen. Data for the sgs1 mgt1 strain (AID 161).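 Note: 0% = growth of cultures given vehicle only.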 Particulars: S. cerevisiae sgs1 mgt1 strain, at 50.0 µM, stronger effect = higher value. Summed up:
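Genetically altered yeast, compound exposure, growth inhibition relative to vehicle.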

Test [4] is described as follows: NCI Yeast Anticancer Drug Screen. Data for the cln2 rad14 strain (AID 165).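 Note: 0% = growth equal to vehicle treated cultures.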 Conditions: S. cerevisiae cln2 rad14 strain, at 50.0 µM, stronger effect = higher value. Summed up: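 The screen exposed genetically defined yeast (cln2 rad14) to test compounds and scored growth inhibition relative to vehicle-treated controls.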
Test [5] is described as follows: NCI Yeast Anticancer Drug Screen. Data for the bub3 strain (AID 167). Conditions: S. cerevisiae bub3 mutant strain, at 50.0 µM, stronger effect = higher value. A digest of the protocol:
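Part of a panel of yeast mutants defective in DNA damage repair or cell cycle regulation. Each strain is grown with compound, and inhibition is calculated relative to solvent-treated cultures.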

Test [6] in a line: NCI Yeast Anticancer Drug Screen. Data for the mlh1 rad18 strain (AID 175). Particulars: S. cerevisiae mlh1 rad18 strain growth inhibition; at 50.0 µM; stronger effect = higher value. A digest of the protocol:
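Compound-treated yeast growth, normalised to vehicle controls. Strain bears defined DNA repair mutations.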

As to `Nc1ccc([As](=O)(O)O)cc1`, the growth inhibition was 27.8% in test [1]; 19.8% in test [2]; 14.9% in test [3]; 11.8% in test [4]; 7.9% in test [5]; 21.3% in test [6].
With `c1ccc2sc(SNC3CCCCC3)nc2c1`, the growth inhibition in test [1] was -29.7%; in test [2] it was -65.1%; in test [3] it was -60.1%; in test [4] it was -128%; in test [5] it was 13.6%; in test [6], 2.4%.
In the case of `CCC1(CCBr)C(=O)NC(=O)NC1=O`, the growth inhibition was -33.6% in test [1]; 3.35% in test [2]; 11.8% in test [3]; -34.5% in test [4]; 21.6% in test [5]; 2.3% in test [6].
As for `CC1(C)CN1C1=C(F)C(=O)C(N2CC2(C)C)=C(F)C1=O`, the growth inhibition was 36.5% in test [1]; 68.2% in test [2]; 50.5% in test [3]; 8.45% in test [4]; 47.3% in test [5]; 74.3% (active) in test [6].
Take `C=C(Nc1nc2ccc(C)cc2s1)C(=O)C(CC)C(=O)C(CC)CC1C(=O)NC(=O)NC1=O` (configuration not stated): the growth inhibition is -23.4% in test [1]; -13.6% in test [2]; 4.35% in test [3]; -31.8% in test [4]; -32.6% in test [5]; -0.2% in test [6].
As to `COP(=O)(OC)O/C(=C(/OP(=O)(OC)OC)c1ccccc1)c1ccccc1`, the growth inhibition in test [1] is 35.5%; in test [2] it was 14.3%; in test [3], 0.1%; in test [4], 24.1%; in test [5], -1.35%; in test [6], 25.1%.
Regarding `C1C[OH+]CC[OH+]CC[OH+]CC[OH+]CC[OH+]1.[Cl-].[V]`, the growth inhibition is -13.2% in test [1]; -6.25% in test [2]; -1.95% in test [3]; -10.8% in test [4]; -12% in test [5]; -1% in test [6].
Take `Nc1nc(CC(N)C(=O)O)c[se]1` (configuration not stated): the growth inhibition is 56.8% in test [1]; 28.4% in test [2]; 21.1% in test [3]; 5.35% in test [4]; 21.3% in test [5]; 11% in test [6].
`CCCCOP(=O)(O)SP(=O)(O)OCCCC`: the growth inhibition is -13.8% in test [1]; 17.1% in test [2]; 10.6% in test [3]; 20.9% in test [4]; 2.3% in test [5]; -3% in test [6].
Turning to `Cc1cc(-n2c(/C=C/c3ccc(Cl)cc3)nc3cc(Cl)ccc3c2=O)on1`, the growth inhibition is -27.2% in test [1]; -34.3% in test [2]; -12.8% in test [3]; -0.1% in test [4]; -9.75% in test [5]; -10.8% in test [6].
With `CC(=O)C(Sc1ccccc1[N+](=O)[O-])C(C)=O.[Co]`, the growth inhibition was 33.2% in test [1]; 9.5% in test [2]; 4.75% in test [3]; -1.3% in test [4]; 6.45% in test [5]; 15.8% in test [6].
`Cc1cc(C)cc(OP(=O)(Oc2cc(C)cc(C)c2)Oc2cc(C)cc(C)c2)c1`: the growth inhibition was -13.3% in test [1]; -24.6% in test [2]; 5.45% in test [3]; -3.65% in test [4]; 1.7% in test [5]; -5.25% in test [6].
For `O=C1C2C3c4ccccc4C(C2C(=O)N1c1ccccc1)[n+]1ccccc13` (configuration not stated), the growth inhibition was 47.8% in test [1]; 16.1% in test [2]; 41.7% in test [3]; -13.2% in test [4]; 7.1% in test [5]; 30.2% in test [6].
Take `CC1=CP(=O)(OC(C)C)CC(C)=C1Cl` (configuration not stated): the growth inhibition in test [1] is 33.7%; in test [2], -6.9%; in test [3], -11.4%; in test [4], -9.55%; in test [5], -25.8%; in test [6], 20.8%.
Turning to `NC(N)=Nc1nn[nH]n1`, the growth inhibition in test [1] was 3.25%; in test [2], -8.25%; in test [3], -13.7%; in test [4], -0.85%; in test [5], 0.35%; in test [6], -5.6%.
`CC1(C)OC2COC(CN=[N+]=[N-])C2O1` (configuration not stated): the growth inhibition in test [1] was 14.4%; in test [2], 8.65%; in test [3] it was 0.9%; in test [4] it was -0.8%; in test [5], 3%; in test [6], -3.75%.
`N.N.N.N.O=N[O-].O=N[O-].[Cl-].[Co+3]`: the growth inhibition in test [1] is 4.25%; in test [2] it was 16.1%; in test [3], 2.55%; in test [4] it was 36.1%; in test [5], 7.25%; in test [6] it was 0.2%.
As to `O=C(O)Cc1ccc2c(c1)OCO2`, the growth inhibition is 20.9% in test [1]; -0.35% in test [2]; 28.1% in test [3]; 12.2% in test [4]; -11.3% in test [5]; 23.6% in test [6].
Turning to `CCN(CC)CCO`, the growth inhibition in test [1] was -4.1%; in test [2] it was -4.9%; in test [3] it was -9.6%; in test [4], 7.05%; in test [5], 15.2%; in test [6], -23.6%.
`S=C(SP(SC(=S)N1CCCCC1)SC(=S)N1CCCCC1)N1CCCCC1`: the growth inhibition in test [1] was 28.9%; in test [2], -31.9%; in test [3], 47.5%; in test [4] it was -10.2%; in test [5], -2.2%; in test [6], 39.7%.
Turning to `c1ccc2c3c(ccc2c1)NC1CCCN1C3` (configuration not stated), the growth inhibition is 21.8% in test [1]; 6.65% in test [2]; -0.85% in test [3]; -38.8% in test [4]; -8.6% in test [5]; 12.2% in test [6].
For the molecule `CC(=O)CC(C)=O.CC(=O)CC(C)=O.CC(=O)CC(C)=O.[Tb]`, the growth inhibition in test [1] was -0.8%; in test [2], -7.7%; in test [3] it was -3.95%; in test [4], 26.8%; in test [5] it was -2.95%; in test [6], -19.8%.
Take `C/C=C/C(=O)[O-].N.N.N.N.N.[Co+3].[O-][Cl+3]([O-])([O-])[O-]`: the growth inhibition in test [1] was -10.4%; in test [2], -5.85%; in test [3] it was -7.6%; in test [4], 9.35%; in test [5], -12.8%; in test [6], -36.1%.
Take `CC(=O)OC[C@]12CCC(C)=C[C@H]1O[C@@H]1[C@H](O)[C@@H](OC(C)=O)[C@@]2(C)[C@@]12CO2`: the growth inhibition in test [1] is -9.2%; in test [2], -26.6%; in test [3], 14.9%; in test [4] it was -3.45%; in test [5] it was -1.3%; in test [6], -6.7%.
Consider `O=P(N1CCNCC1)(N1CCNCC1)N1CCNCC1`, for which the growth inhibition in test [1] is -20.1%; in test [2] it was -11.8%; in test [3], -1.35%; in test [4] it was -42.5%; in test [5], 5.45%; in test [6], -20.2%.
Consider `c1cc(C2O[C@H]3CCCN3[C@@H]2c2ccncc2)ccn1` (some centres not stated), for which the growth inhibition is -30.6% in test [1]; -17.9% in test [2]; 1.15% in test [3]; 2.85% in test [4]; -14.8% in test [5]; -25.4% in test [6].
With `Clc1ccc(-c2csc3cccc[n+]23)cc1`, the growth inhibition is 7.5% in test [1]; 4.35% in test [2]; 19.4% in test [3]; 24.1% in test [4]; 22.8% in test [5]; 19.3% in test [6].
With `CCCCC(CC)CC1C(=O)NC(=S)NC1=O` (configuration not stated), the growth inhibition in test [1] is -3.7%; in test [2], 5.55%; in test [3], -17.8%; in test [4], -37.1%; in test [5], -0.05%; in test [6], 6.35%.
Regarding `Cc1ccc(S(=O)(=O)Nc2cc(C)cc(CCN)c2C)cc1`, the growth inhibition in test [1] is 17.1%; in test [2], -11.6%; in test [3] it was -14.6%; in test [4] it was 4.75%; in test [5] it was 5.5%; in test [6] it was -10.1%.
In the case of `CCOC(=O)C(O)(c1ccccc1)c1ccccc1`, the growth inhibition was 2.05% in test [1]; -5.95% in test [2]; 6.85% in test [3]; 16.8% in test [4]; -3.35% in test [5]; 31% in test [6].
Regarding `CCC(C)OC(=O)Nc1cccc(OC(=O)NC)c1` (configuration not stated), the growth inhibition in test [1] was 4.75%; in test [2], -22.6%; in test [3], -2.1%; in test [4], -2.15%; in test [5], -1.6%; in test [6] it was -0.3%.
For `Nc1c(Cl)c(Cl)nc(C(=O)O)c1Cl`, the growth inhibition is 16% in test [1]; 9% in test [2]; 7.05% in test [3]; 3.8% in test [4]; 21.5% in test [5]; 24.2% in test [6].
Regarding `CC(C)OP(=O)(OC(C)C)C(N(C)C)P(=O)(OC(C)C)OC(C)C.[Cl][Sn]([Cl])([Cl])[c]1ccccc1`, the growth inhibition in test [1] is -10.9%; in test [2], -10.2%; in test [3], 2.1%; in test [4], 28.8%; in test [5], 7.85%; in test [6], 1.5%.
Turning to `O=C(O)c1cccc([As]=[As]c2cccc(C(=O)O)c2)c1` (configuration not stated), the growth inhibition was 8.4% in test [1]; -9.35% in test [2]; -8.75% in test [3]; 83.2% (active) in test [4]; -65.3% in test [5]; 1% in test [6].
Consider `CN(C)C1=C(N2CC2)C(=O)C(N(C)C)=C(N2CC2)C1=O`, for which the growth inhibition is 17.2% in test [1]; 9.9% in test [2]; 14.6% in test [3]; 9.3% in test [4]; 1% in test [5]; 23.7% in test [6].
Consider `O=[N+]([O-])C1CCC(O)C([N+](=O)[O-])C1` (configuration not stated) (tested in a mixture with another compound), for which the growth inhibition in test [1] was 71.8% (active); in test [2], 37.7%; in test [3], 93.7% (active); in test [4], 69.3%; in test [5], 13.6%; in test [6], 86.8% (active).
In the case of `c1cc2c(cc1NC1=NCCO1)OCO2`, the growth inhibition in test [1] was -23.2%; in test [2], -18.8%; in test [3], -3.65%; in test [4] it was 0.7%; in test [5] it was -13.8%; in test [6], -25.2%.
